An excerpt weighted towards active compounds, which were near 2.8% of everything screened.
SNCA viab count – counter-screen for SNCA expression inhibitors: cell viability. HEK-293-SNCA-luc viability, GF-AFC fluorescence, 24 h. AID 1671193. 0.12% of 150,000 active. Potency, µM (top dose mostly 57.1 µM), without a hit: at the highest dose activity change, negative = cytotoxicity, hits mostly cytotoxic;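 note: potency is the fitted concentration of half-maximal effect; 0% = DMSO-treated cells and -100% = medium-only wells without cells; nearly all actives have a fitted effect of over 30% in size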
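HEK-293-SNCA-luc cells (1500/well) plated 24 h, then exposed 24 h to a dilution series; GF-AFC added 30 min at 37C, fluorescence 405/540 nm; normalised to medium-only and DMSO wells, Hill fit.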
KDM5B inh – blocks human KDM5B histone demethylase activity. 2.6% of 220,000 active. Potency, µM (titrated, usually from 57.7 µM), actives largely listed as inhibitors. KDM5B demethylase, FDH-coupled NADH fluorescence (FDH is formaldehyde dehydrogenase). AID 1347165. Q9UGL1; note: potency is the fitted concentration of half-maximal effect; 0% is about no effect; nearly all actives have a fitted effect of over 70% in size
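KDM5BΔAP (200 nM final) in 50 mM HEPES pH 7.5, 0.01% Tween-20 was preincubated 10 min at RT with compound over a concentration range. Substrate mix (H3K4me3 12.5 µM, α-KG 25 µM, Fe²⁺, ascorbate, NAD⁺, FDH) was added, and NADH fluorescence change over 30 min gave dose-response curves.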
IP6K1 inh – blocks human inositol hexakisphosphate kinase 1. Q92551. IP6K1 kinase, ADP-Glo luminescence, 2 h; active compounds read low. activity change, % (series mostly up to about 58 µM). 0.81% of 140,000 active; in the data active = activity change below about -25%; note: % is set by controls: 0 for no effect and ±100 for the full control effect
Target sequence (Q92551 whole entry, looked up): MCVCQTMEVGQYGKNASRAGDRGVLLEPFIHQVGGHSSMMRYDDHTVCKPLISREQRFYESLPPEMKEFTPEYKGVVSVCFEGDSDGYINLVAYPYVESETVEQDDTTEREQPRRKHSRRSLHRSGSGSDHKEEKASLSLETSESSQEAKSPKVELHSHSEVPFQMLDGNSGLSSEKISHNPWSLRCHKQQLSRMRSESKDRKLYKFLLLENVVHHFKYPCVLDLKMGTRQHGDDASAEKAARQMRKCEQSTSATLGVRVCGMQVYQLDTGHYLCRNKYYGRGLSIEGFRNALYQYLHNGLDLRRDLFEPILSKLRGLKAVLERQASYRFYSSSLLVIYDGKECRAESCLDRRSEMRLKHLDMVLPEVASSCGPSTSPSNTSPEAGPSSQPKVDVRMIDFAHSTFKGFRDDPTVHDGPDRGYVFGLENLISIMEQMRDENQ
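ADP-Glo luminescence measures ADP made by human IP6K1 during a 2 h RT reaction with ATP/IP6 (mix at 1.3 mM/130 uM); top library doses 57.5 and 19.1 uM final.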
SNCA expr inh – SNCA gene expression inhibition; HEK-293 SNCA-luciferase knock-in, luminescence, 24 h; Potency, µM (top dose mostly 57.2 µM), for the others: top-dose activity change, negative = inhibition, actives largely listed as inhibitors; 0.17% of 140,000 active;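 note: potency is the fitted concentration of half-maximal effect; plate controls were DMSO cells for no effect and cell-free wells for full effect; nearly all actives have a fitted effect of over 45% in size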
* = called active by the depositor; i = inactive; ? = inconclusive; nt = not tested or not shown; [ ] = dose if it differs, or a comment. Unless noted, calls come from the whole dose curve; as a rule, active = well fitted curve in the direction sought with a large enough effect; inconclusive = small, poorly fitted or top-dose-only effect, or another doubt; inactive = no such curve, though single readings can be large; an effect the other way counts as inactive or inconclusive.

SMILES	SNCA viab count	KDM5B inh	IP6K1 inh	SNCA expr inh
COc1cc(C#N)ccc1OCc1cc(Br)ccc1F	nt	i	nt	nt
Cc1cccc(CNC(=O)c2cc(NC(=O)C(C)C)cc3nc(C)ccc23)c1	2%	13µM*	14	3%
COC(=O)c1cccc(COCC2=CC(C)(C)COc3ccc(OC)cc32)c1	nt	nt	1	nt
CN1Cc2cccn2CC1CNC(=O)c1cccc(F)c1 (stereo unspecified)	3%	25µM*	16	-17%
COCC1CCN(c2ccc(-c3nc(-c4ccccc4C)no3)cn2)C1 (stereo unspecified)	7%	32µM*	18	54%
CCCN1CCC2(CCN([S+](=O)([O-])c3c(C)noc3C)CC2)Oc2ccccc21	-7%	i	-7	-2%
COc1cccc(-c2cc(-c3ccc(OC)nc3)c3cncn3c2)c1	-9%[87.6 µM]	32µM*	-20	6%[87.6 µM]
Cn1nc(C(=O)Nc2ccccc2C(N)=O)c2ccccc2c1=O	nt	i	nt	nt
CS(=O)(=O)Nc1ccc(C2(C(=O)N3CCN(c4ccccn4)CC3)CCCCC2)cc1	-10%	22µM*	10	?
O=C(NCc1ccccn1)C1CCN(c2nccc(-c3cccnc3)n2)CC1	-1%	?	8	51%
c1csc(-c2nc3nccc(-c4cccs4)n3n2)c1	-18%	?	-1	26%
CCOc1ccc(NC(=O)N2CCc3c(c4ccccc4n3C)C2)cc1	-2%	25µM*	-4	-8%
O=C(c1ccc(Cl)cc1)N1CCC(n2cc(-c3cccnc3)[nH]c2=O)CC1	0%	?	-4	-7%
Cc1cccc(NC(=O)c2cc3c(N4CCSCC4)nc(C)cn3n2)c1	-4%	32µM*	1	47%
CC(NC(=O)C1CCC1)C(=O)N1CCN(c2ccccn2)CC1 (stereo unspecified)	15%	22µM*	2	-15%
COC1CCCN(C(=O)c2cc(-c3cccc(N(C)C)c3)cc3ncn(C)c23)C1 (stereo unspecified)	-6%[87.6 µM]	?	-6	178%[87.6 µM]
Cc1cc(CNC(=O)c2cc(-c3cccnc3)cc3c2OCCN3C)no1	-12%[87.6 µM]	?	-24	-8%[87.6 µM]
COC(=O)CNC(=O)N1CCc2c(nc3cc(-c4ccccc4Cl)[nH]n3c2=O)C1	7%	22µM*	51	?
COc1ccc(-c2cccc(CCOc3cnc4c(ccn4CC(=O)O)c3)c2)c(F)c1	-1%[87.6 µM]	?	-7	12%[87.6 µM]
COc1cc2c(cc1OC)C(C[C@H]1CN(C(=O)N3CCOCC3)CC[C@H]1CC(=O)O)=NCC2	3%	i	4	-10%
CC(=O)N(C1CC1)C1CCOC2(CCN(C(=O)NCCc3ccccc3)CC2)C1 (stereo unspecified)	-4%	i	-13	43%
O=C(N[C@H](c1cccs1)C1CC(O)C1)c1ccc(N2CCOCC2)cc1 (stereo partly specified)	-5%	i	12	-5%
Cc1cc(C)c(CNC(=O)c2nc(-c3ccccc3)cc3c2ccn3C(C)C)c(=O)[nH]1	-25%[87.6 µM]	i	45	-17%[87.6 µM]
Cc1nn2c(c1-c1ccccc1Oc1ccccc1)N(Cc1ccccc1O)CCC2	?	28µM*	15	2µM*
NNC(=S)Nc1ccccc1	nt	i	nt	nt
SMILES	SNCA viab count	KDM5B inh	IP6K1 inh	SNCA expr inh
OCC1CN(c2ccncn2)CC12CCN(Cc1cc(F)c(F)c(F)c1)CC2 (stereo unspecified)	7%[12.5 µM]	i	42	-23%
Cc1ccc(F)cc1-n1nc(-c2c(C)nc3scc(CC(=O)NCC(C)C)n3c2=O)cc1C	?	28µM*	-10	-19%
Cc1nn(-c2ccccc2)c2c1C(C1CC1)N(C1CCN(Cc3ccc(F)cc3)CC1)C2=O (stereo unspecified)	nt	nt	3	nt
O=C(CCC1CCCN(S(=O)(=O)c2ccccc2)C1)N1CCN(c2ccccn2)CC1 (stereo unspecified)	0%	22µM*	3	-27%
CC1(CCCCN2CCOCC2)COc2ccc(C(=O)NCc3cccc(F)c3)cc2N1 (stereo unspecified)	4%	28µM*	4	32%
CN1CCN(c2cc(=O)c3ccnc(-c4cccc(CO)c4)c3o2)CC1	-6%[87.6 µM]	28µM*	-18	27%[87.6 µM]
CC(C)C[C@@H](C=O)NC(=O)[C@H](CC(C)C)NC(=O)[C@H](CC(C)C)NC(=O)OCc1ccccc1	?	nt	nt	0.61µM*
COc1cccc(-c2cc3c(=O)n(CC(O)c4cccc(C#N)c4)ccn3n2)c1 (stereo unspecified)	-13%	22µM*	-8	80%
CN1Cc2cccn2CC1CNC(=O)c1nccn1C (stereo unspecified)	-14%	14µM*	-1	0%
